# Source: PubChem BioAssay
# HCV inhibitor: qHTS Assay for Inhibitors of Hepatitis C Virus (HCV). Huh7.5.1 HCVcc-Cre infection, luciferase reporter, 44 h. Potency, µM (series often up to 41.8 µM), most hits filed as inhibitors. 340,000 compounds, 3.4% hits. AID 651820, 2012
#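 Cells (1,000/well) were plated 4 h before compound, then infected with HCVcc-Cre virus (~0.5 moi). After 44 h further culture, infection was read as luciferase luminescence following a 15 min substrate incubation at room temperature.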
# AmpC detergent: qHTS Inhibitors of AmpC Beta-Lactamase (assay with detergent). P00811. AmpC hydrolysis of nitrocefin, absorbance 480 nm, 0.01% Triton. Potency, µM (series often up to 114 µM), actives largely listed as inhibitors. 370,000 compounds, 0.041% hits. AID 485294, 2010; note: nearly all actives have a fitted effect of over 25% in size
# Target sequence (P00811 whole entry, looked up): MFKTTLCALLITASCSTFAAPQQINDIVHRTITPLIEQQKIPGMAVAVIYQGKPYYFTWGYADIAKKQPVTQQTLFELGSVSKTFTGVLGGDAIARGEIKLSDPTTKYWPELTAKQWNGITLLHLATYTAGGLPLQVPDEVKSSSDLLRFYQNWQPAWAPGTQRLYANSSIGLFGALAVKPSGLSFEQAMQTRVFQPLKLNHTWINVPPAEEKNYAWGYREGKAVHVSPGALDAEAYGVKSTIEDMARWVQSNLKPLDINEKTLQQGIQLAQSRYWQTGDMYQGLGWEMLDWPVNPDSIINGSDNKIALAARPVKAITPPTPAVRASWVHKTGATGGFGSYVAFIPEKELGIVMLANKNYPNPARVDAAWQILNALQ
#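 AmpC (5.3 nM in the dispensed reagent) in 20 mM phosphate pH 7.0 with 0.01% (detergent screen) or 0.0001% Triton X-100 was preincubated with compounds for 15 min at room temperature. Nitrocefin was then added from an 800 uM solution, and hydrolysis was followed at 480 nm.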
# AmpC no deterg: qHTS Inhibitors of AmpC Beta-Lactamase (assay without detergent); P00811; AmpC nitrocefin hydrolysis, absorbance 480 nm, 0.0001% Triton; Potency, µM (titrated, usually from 57.1 µM), actives largely listed as inhibitors; 330,000 compounds, 0.52% hits; note: nearly all actives have a fitted effect of over 20% in size
#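 20 mM phosphate pH 7.0 + 0.01% (detergent screen) or 0.0001% Triton X-100; 5.3 nM AmpC reagent; cpd preinc 15 min RT; nitrocefin (800 uM stock) to start; A480 q20 s × 4 min; Activity was normalised to no-enzyme and no-compound control wells.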
# Pf growth 48h: Primary qHTS for delayed death inhibitors of the malarial parasite plastid, 48 hour incubation. P. falciparum luciferase growth in erythrocytes, 48 h. Potency, µM (doses to about 28.7 µM), actives largely listed as inhibitors. 310,000 compounds, 5.9% hits. AID 504832, 2011
#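 Luciferase-expressing P. falciparum in infected erythrocytes (2% hematocrit, 0.1% parasitemia final) in RPMI 1640/0.5% Albumax were exposed to compound for 48 hours at 37 C, 5% CO2; growth read as luminescence.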
# AMA1-RON2 inh: qHTS for Inhibitors of AMA1-RON; Towards Development of Antimalarial Drug Lead: Primary Screen; Potency, µM (series often up to 58.2 µM), actives largely listed as inhibitors; 360,000 compounds, 0.2% hits; Plasmodium falciparum AMA1 (3D7) - RON2 peptide interaction; AlphaScreen AMA1-biotinylated RON2 peptide binding; AID 720542, 2013; note: nearly all actives have a fitted effect of over 45% in size
#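 AMA1 (3D7) with his tag at 25 nM final met compounds first, then biotinylated RON2 peptide at 25 nM; detection used donor plus acceptor beads, 10 µg/mL apiece, read by AlphaScreen after 30 min at room temperature.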
# Pf growth 96h: Primary qHTS for delayed death inhibitors of the malarial parasite plastid, 96 hour incubation; Potency, µM (highest dose often 28.7 µM), most hits filed as inhibitors; 320,000 compounds, 6.9% hits; P. falciparum luciferase reporter growth, 96 h
#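 Plates of compound plus infected erythrocytes (2% hematocrit, 0.05% parasitemia final) incubate 96 hours, 37 C, 5% CO2. Detection reagent added; reduced luminescence from the parasites' luciferase reporter flags inhibition.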
# Numbers stand for hits; n = inactive; u = inconclusive; x = not tested or not shown; [ ] = remark or other dose. Rows were chosen to be rich in hits. Some 11% of all compounds tested hit in one or more screens of this group. Calls come from the whole dose curve; as a rule, active = well fitted curve in the direction sought with a large enough effect; inconclusive = small, poorly fitted or top-dose-only effect, or another doubt; inactive = no such curve, though single readings can be large; an effect the other way counts as inactive or inconclusive.
SMILES,HCV inhibitor,AmpC detergent,AmpC no deterg,Pf growth 48h,AMA1-RON2 inh,Pf growth 96h
CC(C)c1nc(N2CCN(C(=O)c3ccco3)CC2)c(C#N)c2c1COC(C)(C)C2,u,n,n,u,n,u
COc1ccc2c(=O)c3c(=O)n(CCc4ccccc4)c(C(C)C)nc3oc2c1,n,n,n,7.4µM,n,5.2µM
CCS(=O)(=O)N1CCC(C(=O)NCc2cccs2)CC1,u,n,n,n,n,7.38µM
COC(=O)c1c(N)n(-c2cc(Cl)cc(Cl)c2)c2nc3ccccc3nc12,x,n,x,x,x,x
CCCc1nnc(NC(=O)CCC(=O)N2CCN(Cc3ccccc3)CC2)s1,n,n,n,n,n,u
Cc1cc(NC(=O)CSc2ccc3nnc(-c4ccccc4)n3n2)no1,n,n,u,2.6µM,n,n
O=C(OCc1ccccc1)c1ccc2c(c1)-c1ccccc1C2=O,u,n,n,9.3µM,n,u
COc1cc(OC)c(OC)cc1CNC(C)C(O)c1ccccc1 (stereo not drawn),n,u,n,n,n,n
CCOC(=O)c1c(C)n(C)c2ccc(OCC(O)CN3CCN(C)CC3)cc12 (stereo not drawn),n,u,n,x,n,n
O=C(NCc1ccc2c(c1)OCO2)C1CCN(S(=O)(=O)N2CCCCC2)CC1,n,n,n,n,n,n
CN(C)S(=O)(=O)c1cccc(NC(=O)COC(=O)c2cccc(S(=O)(=O)N3CCc4ccccc4C3)c2)c1,n,n,n,n,n,n
COc1ccc(C(=O)c2cnc3ccccc3c2-c2ccccc2)cc1,13µM,u,n,u,n,u
COc1ccccc1Nc1ncc(C(=O)N2CCN(Cc3ccc(OC)c(OC)c3OC)CC2)c2ccccc12,13µM,u,n,u,n,u
Cc1ccc(N=C(NOC(=O)c2ccccc2)c2nonc2N)c(C)c1,n,u,n,u,n,5.9µM
COc1cc(C)c(NC(c2ccccc2)c2ccccc2)cc1OC,n,n,n,n,35µM,n
COc1ccc(CCn2c(=N)c(S(=O)(=O)c3ccc(Cl)cc3)cc3c(=O)n4ccccc4nc32)cc1,n,n,n,4.7µM,n,2.6µM
CCN1CCN(CC(=O)Nc2sc3c(c2C#N)CCC(C)C3)CC1 (stereo not drawn),35µM,n,n,x,n,u
CC(C)n1cc(/C=C2/NC(=O)N(c3cccc(Cl)c3)C2=O)c2ccccc21,u,u,n,8.3µM,n,9.3µM
COc1ccc(CCNC(=O)c2ccc(N(C)S(=O)(=O)c3ccc(C)cc3)cc2)cc1,10µM,u,n,u,n,n
CCCc1nc2ccccc2c(C(=O)OCC(=O)N2CCc3ccccc32)c1CC,8.91µM,n,n,u,n,8.28µM
c1ccc2c(c1)ncn2CCCCOc1ccc2c(c1)CCC2,u,n,n,x,u,5.9µM
CCN(CC)C(=O)Nc1cnc2ccccc2c1,n,n,n,n,n,2.3µM
Cc1nn(-c2ccccc2)c2c1N(CC(=O)NCc1ccc(N(C)C)cc1)C(=O)CS2,x,n,x,x,x,x
CCn1c2ccccc2c2cc(NC(=O)CSc3nnc(-c4ccccc4)o3)ccc21,7.1µM,n,n,n,n,x
CCOc1ccccc1NC(=O)CSc1nnnn1-c1ccc(C(=O)OC)cc1,n,u,n,n,n,4.1µM
SMILES,HCV inhibitor,AmpC detergent,AmpC no deterg,Pf growth 48h,AMA1-RON2 inh,Pf growth 96h
O=C(Cn1c(SCc2cccc(F)c2)nc2cccnc21)Nc1ccc(F)c(Cl)c1,x,n,x,x,x,x
CCC(CO)NCc1ccc(-c2ccccc2)cc1 (stereo not drawn),u,n,n,n,n,3.7µM
CN(C)[C@H]1C(=O)C(C(N)=O)=C(O)[C@]2(O)C(=O)C3=C(O)c4c(O)cccc4[C@@](C)(O)[C@H]3C[C@@H]12,x,x,x,5.73µM,x,0.721µM
O=[N+]([O-])c1ccc(/C=N/n2c(CO)nc3ccccc32)s1,10µM,n,n,4.7µM,n[11.6 µM],u
CCN(CC)c1nc(C#N)cc(-c2ccc(OC)cc2)n1,7.08µM,n,n,13.1µM,n,7.38µM
COC(=O)C1=C(c2ccc(OCc3ccccc3)cc2)C[C@@H]2CC[C@H]1N2C(=O)NCc1cccc(C(F)(F)F)c1,13µM,n,n,4.1µM,n,1.9µM
O=C(CSc1nnc2c(n1)[nH]c1ccc(F)cc12)Nc1ccccc1F,n,n,n,n,n,n
CC(=O)c1cccc(NC(=O)c2ccc(Cl)c(S(=O)(=O)N3CCOCC3)c2)c1,x,n,x,x,x,x
CCOC(=O)C1CCN(C(c2ccc(SC)cc2)c2c(O)cc(C)n(Cc3ccco3)c2=O)CC1 (stereo not drawn),x,n,x,x,x,x
COc1ccc(Cl)cc1NC(=O)c1cc(S(=O)(=O)N(C)Cc2ccccc2)ccc1F,x,n,x,x,x,x
CC(NCc1ccc(Cl)cc1)C(O)c1ccccc1 (stereo not drawn),n,n,n,2.6µM,n,3.7µM
Cc1cccc(NC(=O)CN(C)S(=O)(=O)c2ccc3c(c2)n(C)c(=O)c(=O)n3C)c1C,n,n,n,n,n,u
Cc1ccccc1Cn1c2ccccc2c2cnn(CC(=O)NC(C)CCc3ccccc3)c(=O)c21 (stereo not drawn),x,n,x,x,x,x
O=C(O)c1[nH]c2ccccc2c1C(c1ccccc1)c1c(C(=O)O)[nH]c2ccccc12,n,n,n,n,n,u
COc1cccc(C(=O)NCc2cn3ccccc3n2)c1,x,n,x,x,x,x
CCc1cccc(CC)c1NC(=O)COC(=O)c1cccc(S(=O)(=O)N2CCc3ccccc3C2)c1,n,n,18µM,n,n,n
COc1cccc(N2CCN(C(=O)CN(c3cc(C)cc(C)c3)S(=O)(=O)c3c(C)noc3C)CC2)c1,u,n,n,u,n,10.4µM
CCCCOc1ccc(CNC(=O)c2cnc3sc(N4CCOCC4)nn3c2=O)cc1,x,n,x,x,x,x
COc1ccc(CCn2c(C(C)C)nc3c(c(=O)c4ccccc4n3C)c2=O)cc1,u,n,n,12µM,n,1.9µM
COC(=O)C1=C(c2ccc(F)cc2OCc2ccccc2)C[C@@H]2CC[C@H]1N2C(=O)NCc1ccc(C(F)(F)F)cc1,u,x,n,x,n,x
CCn1c2ccccc2c2cc(NC(=O)c3ccc(C)c([N+](=O)[O-])c3)ccc21,u,u,n,n,n,n
Cc1ccc(C)c(NC(=O)CSc2n[nH]c(-c3ccccn3)n2)c1,u,n,n,u,n,n
Oc1ccccc1C1=NN(c2ccccc2)C(c2ccc(F)cc2)C1 (stereo not drawn),n,n,n,u,n,10.4µM
O=C1C2C(C(=O)N1/N=C/c1cc(Br)cc([N+](=O)[O-])c1O)C1C=CC2C12CC2 (stereo not drawn),n,n,n,u,n,12µM
Cc1ccc(NC(=O)C2CCCN(C(=O)c3cnn(-c4ccc(F)cc4)c3-n3cccc3)C2)c(Cl)c1 (stereo not drawn),x,n,x,x,x,x
